Data reported in the supplement of paper PMC6555819.

How the values were obtained:
Assay in all cases: PBM binding z-score (relative to random genomic background probes); higher = stronger binding; sequences stand for … in GC…GCGATTGACAGCGTAGAATGAAGG
[1] = tested on: FXR:RXRa (NR concentration 270 nM, RXRa partner concentration 90 nM)
Outline: (§1)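 Binding buffer was PBS pH 7.4 with 2% milk, 0.02% Triton X-100, 1 mM DTT, 0.2 mg/mL BSA and 0.4 mg/ml salmon testes DNA. In it, ligand-free nuclear receptor dimers were incubated 1 h on custom Agilent 4×180K protein-binding microarrays carrying double-stranded probes. Antibodies against each partner (one per run) detected binding, and z-scores were calculated against random background probes after regression normalization of scanned fluorescence.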

[2] = tested on: LXRa:RXRa (NR concentration 270 nM, RXRa partner concentration 90 nM)
Outline: as §1

[3] = tested on: LXRa homodimer (NR concentration 270 nM)
Outline: as §1

[4] = tested on: LXRb:RXRa (NR concentration 270 nM, RXRa partner concentration 90 nM)
Outline: as §1

[5] = tested on: LXRb homodimer (NR concentration 270 nM)
Outline: as §1

[6] = tested on: PPARa:RXRa (NR concentration 270 nM, RXRa partner concentration 90 nM)
Outline: as §1

[7] = tested on: PPARg:RXRa (NR concentration 180 nM, RXRa partner concentration 90 nM)
Outline: as §1

[8] = tested on: PPARg:RXRa 270nM:90nM, anti-RXR (NR concentration 270 nM, RXRa partner concentration 90 nM)
Outline: as §1

[9] = tested on: PPARg:RXRa 30nM:10nM, anti-RXR (NR concentration 30 nM, RXRa partner concentration 10 nM)
Outline: as §1

[10] = tested on: PPARg:RXRa 90nM:30nM, anti-RXR (NR concentration 90 nM, RXRa partner concentration 30 nM)
Outline: as §1

[11] = tested on: PPARg:RXRa DBDmut IVT, anti-RXR (DBD mutation: RXRa K156A/R161A, NR concentration 270 nM, RXRa partner concentration 90 nM)
Outline: as §1

[12] = tested on: PPARg:RXRa IVT, anti-PPARg (NR concentration 270 nM, RXRa partner concentration 90 nM)
Outline: as §1

[13] = tested on: PPARg DBDmut:RXRa IVT, anti-PPARg (DBD mutation: PPARg1 K132A/R137A, NR concentration 270 nM, RXRa partner concentration 90 nM)
Outline: as §1

[14] = tested on: PPARg DBDmut IVT, anti-PPARg (DBD mutation: PPARg1 K132A/R137A, NR concentration 270 nM)
Outline: as §1

[15] = tested on: PPARg homodimer (NR concentration 180 nM)
Outline: as §1

[16] = tested on: PXR:RXRa (NR concentration 270 nM, RXRa partner concentration 90 nM)
Outline: as §1

[17] = tested on: PXR homodimer (NR concentration 270 nM)
Outline: as §1

[18] = tested on: RARa:RXR (NR concentration 270 nM, RXRa partner concentration 90 nM)
Outline: as §1

[19] = tested on: RARa homodimer (NR concentration 270 nM)
Outline: as §1

[20] = tested on: RARb:RXRa (NR concentration 270 nM, RXRa partner concentration 90 nM)
Outline: as §1

| Sequence | PBM binding z-score [1] | PBM binding z-score [2] | PBM binding z-score [3] | PBM binding z-score [4] | PBM binding z-score [5] | PBM binding z-score [6] | PBM binding z-score [7] | PBM binding z-score [8] | PBM binding z-score [9] | PBM binding z-score [10] | PBM binding z-score [11] | PBM binding z-score [12] | PBM binding z-score [13] | PBM binding z-score [14] | PBM binding z-score [15] | PBM binding z-score [16] | PBM binding z-score [17] | PBM binding z-score [18] | PBM binding z-score [19] | PBM binding z-score [20] |
| --- | --- | --- | --- | --- | --- | --- | --- | --- | --- | --- | --- | --- | --- | --- | --- | --- | --- | --- | --- | --- |
| TCTAGGTGGTCAAAGGTCACACACTCGAAATGCG | 6.45 | 5.79 | 3.73 | 5.64 | 1.02 | 6.57 | 10.3 | 8.72 | 8.95 | 10.2 | 3.06 | 5.9 | 1.01 | 1.59 | 4.5 | 6.19 | 1.82 | 7.34 | 2.69 | 5.22 |
| TAGCCTAGGTCAGATAGGGCCAGTATACGCTATA | 2.49 | 0.979 | -0.0979 | 0.697 | -0.375 | 1.59 | 0.726 | 0.567 | -0.0576 | 0.283 | 0.509 | 1.38 | 0.269 | 0.324 | 0.391 | 1.37 | -0.14 | 0.802 | -0.488 | 3.05 |
| AGTCAAAGTTCACTAGGAAACGTAAGATTCAGCT | 5.38 | 5.47 | 2.41 | 2.89 | 0.822 | 4.1 | 5.8 | 6.01 | 2.93 | 5.11 | 0.0474 | 2.6 | 1.13 | 0.557 | 2.18 | 3.61 | 2.13 | 2.66 | 0.899 | 4.84 |
| TCAGACAGGTGAAGGGAACTCAGGTACGCAGTCG | 0.945 | 0.772 | 0.0804 | 0.859 | 0.193 | 1.25 | 0.602 | 2.23 | 3.93 | 2.93 | 2.87 | 0.387 | -0.0761 | -0.559 | 0.811 | 0.733 | 0.499 | 0.697 | 0.593 | 1.04 |
| CATACAGGGTCAGCTAGGTCAGAGTAGGGACGGC | 5.34 | 3.88 | 0.985 | 3.24 | 0.645 | 4.72 | 4.42 | 3.93 | 0.846 | 2.42 | 1.85 | 3.37 | 1.35 | 1.12 | 3.26 | 3.65 | 1.7 | 4.31 | 1.02 | 4.44 |
| GCATATAGGTAATACAAGGTGAATGTCCGATTGT | 1.08 | 1.54 | 0.343 | 0.292 | -0.289 | 1.08 | 1.37 | 1.14 | 0.382 | 0.743 | 4.28 | 3.39 | 1.78 | 0.61 | 0.903 | 0.286 | 0.012 | 0.602 | 0.84 | 0.305 |
| TCTAGTTGGTGAAAGGTCACACACTCGAAATGCG | 5.7 | 5.73 | 3.63 | 5.31 | 1.6 | 6.32 | 10.8 | 9.75 | 9.91 | 11.4 | 2.69 | 5.86 | 2.76 | 2.05 | 7.7 | 5.97 | 2.06 | 7.3 | 4.58 | 4.79 |
